According to PubChem BioAssay AID1159580 (chemical genetic matrix, 2015):
Hit rate of the full screen: of about 5,500 compounds, about 2,000 (36%) were called active. About 18% were inconclusive and are not listed. Rule as the data show it: active = normalized growth mostly below about 0.91 (no sharp cut-off); inconclusive = no clear call, values can overlap the other calls; inactive = mostly above about 0.92. Some of the results follow.

Assay: chemical genetic growth profiling, strain panel (AID 1159580);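 also: tested at 20 µM; growth read once vehicle control cultures reached saturation at 30 °C; 1 = growth at the plate median or of vehicle wells; lower values mean less growth of the strain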
Conditions: growth OD
[1] = S. cerevisiae deletion strains, locus YDL101C, strain DUN1, active compounds read low
[2] = S. cerevisiae deletion strains, locus YHR030C, strain SLT2, active compounds read low

Measured: normalized growth

O=C1NC(=O)/C(=C/c2ccc(OS(=O)(=O)c3ccc(Cl)cc3)cc2)N1
inactive: S. cerevisiae deletion strains, locus YAL013W, strain DEP1, active compounds read low 1 | S. cerevisiae deletion strains, locus YBR229C, strain ROT2, active compounds read low 1.03 | [1] 0.983 | S. cerevisiae deletion strains, locus YDL134C, strain PPH21, active compounds read low 0.991 | S. cerevisiae deletion strains, locus YDR150W, strain NUM1, active compounds read low 0.957 | S. cerevisiae deletion strains, locus YEL061C, strain CIN8, active compounds read low 1.01 | S. cerevisiae deletion strains, locus YGR078C, strain PAC10, active compounds read low 0.983 | S. cerevisiae deletion strains, locus YGR229C, strain SMI1, active compounds read low 1.01 | [2] 0.989 | S. cerevisiae deletion strains, locus YHR087W, strain rtc3, active compounds read low 1.02 | S. cerevisiae deletion strains, locus YJL187C, strain SWE1, active compounds read low 1.04 | S. cerevisiae deletion strains, locus YJR043C, strain POL32, active compounds read low 0.982 | S. cerevisiae deletion strains, locus YJR075W, strain HOC1, active compounds read low 1.03 | S. cerevisiae deletion strains, locus YLR039C, strain RIC1, active compounds read low 1.02 | S. cerevisiae deletion strains, locus YLR058C, strain SHM2 (second series), active compounds read low 1.02 | S. cerevisiae deletion strains, locus YLR085C, strain ARP6, active compounds read low 0.999 | S. cerevisiae deletion strains, locus YLR262C, strain YPT6, active compounds read low 0.996 | S. cerevisiae deletion strains, locus YML094W, strain GIM5, active compounds read low 1 | S. cerevisiae deletion strains, locus YMR219W, strain ESC1, active compounds read low 1.01 | S. cerevisiae deletion strains, locus YMR263W, strain SAP30, active compounds read low 1 | S. cerevisiae deletion strains, locus YNL128W, strain TEP1, active compounds read low 0.978 | S. cerevisiae deletion strains, locus YNL153C, strain GIM3, active compounds read low 0.99 | S. cerevisiae deletion strains, locus YNL298W, strain CLA4 (second series), active compounds read low 0.976 | S. cerevisiae deletion strains, locus YNL322C, strain KRE1, active compounds read low 0.998 | S. cerevisiae deletion strains, locus YNR030W, strain Alg12, active compounds read low 1 | S. cerevisiae deletion strains, locus YPL055C, strain LGE1, active compounds read low 1.06 | S. cerevisiae deletion strains, locus YPL241C, strain CIN2, active compounds read low 1 | S. cerevisiae deletion strains, locus YPR135W, strain CTF4, active compounds read low 0.978 | S. cerevisiae strains, strain wild type, active compounds read low 0.964

O=C1Nc2ccccc2/C1=C\c1cccc([N+](=O)[O-])c1
inactive: S. cerevisiae deletion strains, locus YAR019C, strain CDC15, active compounds read low 0.974 | S. cerevisiae deletion strains, locus YBL105C, strain PKC1, active compounds read low 0.967 | S. cerevisiae deletion strains, locus YBR135W, strain CKS1, active compounds read low 0.974 | S. cerevisiae deletion strains, locus YBR136W, strain MEC1, active compounds read low 0.972 | S. cerevisiae deletion strains, locus YBR160W, strain CDC28, active compounds read low 0.979 | S. cerevisiae deletion strains, locus YDL017W, strain CDC7, active compounds read low 0.97 | S. cerevisiae deletion strains, locus YDL028C, strain MPS1, active compounds read low 0.971 | [1] 0.97 | S. cerevisiae deletion strains, locus YDL108W, strain KIN28, active compounds read low 0.968 | S. cerevisiae deletion strains, locus YDL132W, strain cdc53, active compounds read low 0.962 | S. cerevisiae deletion strains, locus YDL214C, strain PRR2, active compounds read low 0.983 | S. cerevisiae deletion strains, locus YDR052C, strain DBF4, active compounds read low 0.97 | S. cerevisiae deletion strains, locus YDR054C, strain cdc34, active compounds read low 0.957 | S. cerevisiae deletion strains, locus YDR226W, strain ADK1, active compounds read low 0.969 | S. cerevisiae deletion strains, locus YDR477W, strain SNF1, active compounds read low 0.971 | S. cerevisiae deletion strains, locus YER123W, strain YCK3, active compounds read low 0.985 | S. cerevisiae deletion strains, locus YER133W, strain GLC7, active compounds read low 1 | S. cerevisiae deletion strains, locus YFL009W, strain cdc4, active compounds read low 0.965 | S. cerevisiae deletion strains, locus YFL029C, strain CAK1, active compounds read low 0.982 | S. cerevisiae deletion strains, locus YFR003C, strain YPI1, active compounds read low 0.965 | S. cerevisiae deletion strains, locus YFR019W, strain FAB1, active compounds read low 0.987 | S. cerevisiae deletion strains, locus YFR028C, strain CDC14, active compounds read low 0.961 | S. cerevisiae deletion strains, locus YGR040W, strain KSS1, active compounds read low 0.967 | S. cerevisiae deletion strains, locus YGR052W, strain FMP48, active compounds read low 1.02 | S. cerevisiae deletion strains, locus YGR092W, strain DBF2, active compounds read low 0.921 | [2] 0.959 | S. cerevisiae deletion strains, locus YHR079C, strain IRE1, active compounds read low 0.913 | S. cerevisiae deletion strains, locus YHR082C, strain KSP1, active compounds read low 1.06 | S. cerevisiae deletion strains, locus YHR205W, strain SCH9, active compounds read low 0.848 | S. cerevisiae deletion strains, locus YIL147C, strain SLN1, active compounds read low 0.967 | S. cerevisiae deletion strains, locus YJL095W, strain BCK1, active compounds read low 0.955 | S. cerevisiae deletion strains, locus YJL128C, strain PBS2, active compounds read low 0.923 | S. cerevisiae deletion strains, locus YJL157C, strain FAR1, active compounds read low 0.985 | S. cerevisiae deletion strains, locus YJR016C, strain ILV3, active compounds read low 0.967 | S. cerevisiae deletion strains, locus YJR066W, strain TOR1 (second series), active compounds read low 0.981 | S. cerevisiae deletion strains, locus YJR066W, strain TOR1, active compounds read low 1.05 | S. cerevisiae deletion strains, locus YKL048C, strain ELM1, active compounds read low 0.971 | S. cerevisiae deletion strains, locus YKL067W, strain YNK1, active compounds read low 0.995 | S. cerevisiae deletion strains, locus YKL101W, strain HSL1, active compounds read low 0.967 | S. cerevisiae deletion strains, locus YKL193C, strain SDS22, active compounds read low 0.963 | S. cerevisiae deletion strains, locus YKL203C, strain TOR2, active compounds read low 1.05 | S. cerevisiae deletion strains, locus YLR113W, strain HOG1, active compounds read low 0.939 | S. cerevisiae deletion strains, locus YLR133W, strain CKI1, active compounds read low 0.975 | S. cerevisiae deletion strains, locus YLR403W, strain SFP1, active compounds read low 0.907 | S. cerevisiae deletion strains, locus YML070W, strain DAK1, active compounds read low 0.993 | S. cerevisiae deletion strains, locus YMR001C, strain CDC5, active compounds read low 0.97 | S. cerevisiae deletion strains, locus YMR205C, strain PFK2 (second series), active compounds read low 0.994 | S. cerevisiae deletion strains, locus YMR277W, strain FCP1, active compounds read low 0.969 | S. cerevisiae deletion strains, locus YNL006W, strain LST8, active compounds read low 0.979 | S. cerevisiae deletion strains, locus YNL020C, strain ARK1, active compounds read low 0.959 | S. cerevisiae deletion strains, locus YNL161W, strain CBK1, active compounds read low 0.965 | S. cerevisiae deletion strains, locus YNL183C, strain NPR1, active compounds read low 1.05 | S. cerevisiae deletion strains, locus YNL207W, strain RIO2, active compounds read low 0.963 | S. cerevisiae deletion strains, locus YNL222W, strain SSU72, active compounds read low 0.986 | S. cerevisiae deletion strains, locus YNL307C, strain MCK1 (second series), active compounds read low 0.957 | S. cerevisiae deletion strains, locus YOL078W, strain AVO1, active compounds read low 0.966 | S. cerevisiae deletion strains, locus YOL136C, strain PFK27, active compounds read low 0.985 | S. cerevisiae deletion strains, locus YOR061W, strain CKA2, active compounds read low 0.991 | S. cerevisiae deletion strains, locus YOR119C, strain RIO1, active compounds read low 1.07 | S. cerevisiae deletion strains, locus YOR231W, strain MKK1, active compounds read low 1.04 | S. cerevisiae deletion strains, locus YOR329C, strain SCD5, active compounds read low 0.973 | S. cerevisiae deletion strains, locus YPL031C, strain PHO85, active compounds read low 0.972 | S. cerevisiae deletion strains, locus YPL153C, strain RAD53, active compounds read low 0.992 | S. cerevisiae deletion strains, locus YPL204W, strain HRR25, active compounds read low 0.968 | S. cerevisiae deletion strains, locus YPL209C, strain IPL1, active compounds read low 0.974 | S. cerevisiae deletion strains, locus YPL256C, strain CLN2, active compounds read low 0.954 | S. cerevisiae deletion strains, locus YPR025C, strain CCL1, active compounds read low 0.978 | S. cerevisiae deletion strains, locus YPR106W, strain ISR1, active compounds read low 0.973 | S. cerevisiae deletion strains, locus YPR111W, strain DBF20, active compounds read low 0.966 | S. cerevisiae deletion strains, strain NNK1, active compounds read low 0.967 | S. cerevisiae deletion strains, strain TSCII, active compounds read low 0.963
